# Assays:
# Details in all cases: concentration: 1 μM,replicates: in singlicate; n = 1
# MLK1 = test system: T1, MLK1
# T1 construct: gene MAP3K9
# MLK2 = test system: MLK2
# MLK3 = test system: MLK3
# MRCKA = test system: MRCKA
# MRCKB = test system: T2, MRCKB
# T2 construct: gene CDC42BPB
# MST1R = test system: MST1R
# MST1 = test system: T3, MST1
# T3 construct: gene STK4
# MST2 = test system: T4, MST2
# T4 construct: gene STK3
# MST3 = test system: T5, MST3
# T5 construct: gene STK24
# MST4 = test system: MST4
# MTOR = test system: MTOR
# MUSK = test system: MUSK
# MYLK2 = test system: MYLK2
# MYLK4 = test system: MYLK4
# MYLK = test system: MYLK
# MYO3A = test system: MYO3A
# MYO3B = test system: MYO3B
# NDR1 = test system: T6, NDR1
# T6 construct: gene STK38
# NDR2 = test system: NDR2
# NEK10 = test system: NEK10
# 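Also: KINOMEscan kinase panel screen.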
Compound,%Inh (MLK1) [%],%Inh (MLK2) [%],%Inh (MLK3) [%],%Inh (MRCKA) [%],%Inh (MRCKB) [%],%Inh (MST1R) [%],%Inh (MST1) [%],%Inh (MST2) [%],%Inh (MST3) [%],%Inh (MST4) [%],%Inh (MTOR) [%],%Inh (MUSK) [%],%Inh (MYLK2) [%],%Inh (MYLK4) [%],%Inh (MYLK) [%],%Inh (MYO3A) [%],%Inh (MYO3B) [%],%Inh (NDR1) [%],%Inh (NDR2) [%],%Inh (NEK10) [%]
Cl.Cl.NC[C@H](Cc1ccc(C(F)(F)F)cc1)NC(=O)c1cc(Br)c(-c2ccnc3[nH]ccc23)s1 [GSK1487252],4,0,0,43,97.7,44,0,0,13,17,11,0,25,45,55,2,9,93.3,41,16
C=CC(=O)Nc1cc2c(Nc3ccc(F)c(Cl)c3)ncnc2cc1OCCCN1CCOCC1 [GW781483],0,0,3,0,11,10,1,0,33,0,15,0,0,18,0,0,3,4,1,17
CCN(CC)CCOc1ccc(Nc2ncc3cc(-c4c(Cl)cccc4Cl)c(=O)n(C)c3n2)cc1 [SB-601273],87,71,75,83,76,93,57,58,80,83,43,51,98.4,26,29,61,38,32,71,12
Cl.Cl.Nc1nc(-c2ccc3c(N)n[nH]c3c2)cc(N2CCCC(NC(=O)c3ccccc3)C2)n1 (stereo not drawn) [GSK2286775],0,0,0,2,0,35,0,8,12,2,39,0,0,27,11,22,0,20,0,16
CC(C)Nc1cc(-c2ccc3c(N)n[nH]c3c2)nc(N)n1 [GSK2221681],10,0,9,0,0,13,0,0,0,0,9,0,23,37,18,0,0,10,0,13
Cc1ccc2c(-c3ccncc3)c(-c3ccc(F)cc3)nn2c1.Cl [GW461484],10,0,0,5,0,38,5,7,2,0,9,0,17,3,13,0,7,29,0,9
CC(C)N1C(=O)Cc2cc(Nc3ncc(C(F)(F)F)c(NCc4cccc(S(C)(=O)=O)c4)n3)ccc21,99.7,90.2,98.8,0,0,0,0,35,23,0,0,15,0,0,10,0,3,35,0,0
Cl.Cl.NC[C@H](CC1CCCCC1)NC(=O)c1cc(Br)c(-c2ccnc3[nH]ccc23)s1 [GSK1581427],0,0,0,86,99.4,11,0,0,0,10,6,3,19,99.7,40,0,0,95.1,82,0
Cc1cc2cn[nH]c2cc1-c1cccc2c(N)c(C(N)=O)nnc12,18,0,30,24,0,11,90.2,88,11,69,3,0,0,10,71,14,0,85,0,86
C[C@@H](Oc1cc(-c2cnn(C3CCNCC3)c2)cnc1N)c1c(Cl)ccc(F)c1Cl,0,0,0,0,10,,56,0,,0,2,75,20,30,21,0,0,19,6,60

# From PMC5540273 (PLoS ONE, 2017)
